# Compounds with a hit are over-represented: about 2.2% of the library has one in this group of screens.
# Ba/F3 V617F tox = lowers viability of Ba/F3 cells expressing EpoR and JAK2V617F; ATP luminescence; actives 1.1% (n = 220,000); inhibition, % at 5.6 µM;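 active means inhibition above the campaign mean plus 3 SD over all tested compounds, cut at about 24% in these data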;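 further: cytokine-independent growth of Ba/F3 cells driven by EpoR plus mutant JAK2; 0% = DMSO-treated cells and 100% = JAK inhibitor I control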
# APP transl inh = APP translation inhibition; SH-SY5Y APP 5'UTR-luciferase reporter, luminescence; inhibition, % at 2 µM; actives 0.82% (n = 190,000); AID 1285;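 active means inhibition above a set limit, derived from the sample mean plus 3 SD, cut at about 45% in these data; inconclusive means one replicate passes the limit while the other fails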
# aSyn UTR inh = MLPCN primary screen, SNCA 5' untranslated region; alpha-synuclein 5'UTR reporter, inhibitor activity; inhibition, % (tested at 7.5 µM); actives 0.82% (n = 300,000); in the data active means inhibition above about 60%; inconclusive means no clear call, values can overlap the other calls;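 further: H4 neuroglioblastoma cells stably carrying SNCA 5'UTR luciferase fusion; 0% = DMSO wells and 100% = positive control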
# KLF5 inhibitor = kruppel-like factor 5 inhibition. DLD-1 KLF5 promoter-luciferase reporter, luminescence. inhibition, % at 5 µM. actives 0.23% (n = 290,000);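 active means inhibition above a per-plate limit of that plate's mean compound inhibition plus 3 SD, cut at about 60% in these data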;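 further: 0% = DMSO wells and 100% = LY294002 at 200 µM; higher means less KLF5 promoter-driven luciferase light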
# BaF3 tox = parental Ba/F3 viability inhibition as JAK2V617F counter-screen; CellTiter-Glo ATP luminescence; actives 1.1% (n = 220,000); inhibition, % at 5.6 µM;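 active means inhibition above a per-campaign cutoff, the mean inhibition of all tested compounds plus 3 SD, cut at about 27% in these data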;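 further: 0% = DMSO wells and 100% = JAK Inhibitor I control wells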
# IEC-6 tox = IEC-6 cytotoxicity, counter-screen for KLF5 inhibitors; luminescence viability; inhibition, % at 5 µM; actives 0.78% (n = 290,000); AID 1825; in the data active means inhibition above about 22%;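 further: 0% = plate median of test compound wells and 100% = cytotoxic reference compound wells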
# Numbers without * were called inactive; ? = inconclusive; · = no result shown.
SMILES,Ba/F3 V617F tox,APP transl inh,aSyn UTR inh,KLF5 inhibitor,BaF3 tox,IEC-6 tox
C1CCCCCC(NCCN2CCNCC2)CCCCC1,80*,·,-49,-32,42*,9
CN(CC(=O)Nc1ccc(Cl)cc1)C(=O)CCc1c[nH]c2ccccc12,·,·,14,-17,·,-1
Cc1ccc2c(c1)Oc1ccc(NC(=O)CCl)cc1C(=O)N2,85*,53*,-30,2,83*,16
CC1(C)C(=S)N(Cc2ccccc2)c2ccccc21,·,·,11,-14,·,0
CCn1ccnc1CN1CCCCC1C(=O)Nc1ccc(Oc2cccnc2)cc1 (stereo unspecified),·,·,-43,2,·,9
Cc1c(NC(=O)Nc2cccs2)cccc1[N+](=O)[O-],12,5,-71,-22,29*,10
COCCN(CC(=O)NC1CCCCC1)C(=O)/C=C/C(=O)c1ccc(OC)cc1O,-3,93*,79*,-7,3,-8
COc1ccc(/C=C2\SC(=O)N(CCC(=O)Nc3ccccc3)C2=O)cc1OC,-4,2,82*,12,2,4
COc1ccc(OCC(=O)Nc2ccc(N3CCN(C(=O)c4ccco4)CC3)cc2)cc1,5,-22,0,5,90*,1
NS(=O)(=O)c1ccc(NC(=O)COC(=O)c2cnccn2)cc1,-1,-19,30,-7,0,2
COc1ccc(CC(=O)NCC(=O)N/N=C(/C)c2ccco2)cc1,-1,-2,21,-10,0,2
COc1ccc(C(O)(CC(C)C)C(CN2CCOCC2)c2ccccc2)cc1 (stereo unspecified),·,·,66*,20,·,-14
CCCCOc1cccc(C(=O)Nc2ccc(NC(=O)c3cccs3)cc2)c1,·,·,64*,-45,·,6
O=C(COC(=O)c1cc(-c2ccccc2Cl)nc2ccccc12)Nc1ncc(C(F)(F)F)cc1Cl,-4,49*,40,16,0,-2
CC[n+]1c(C)cc2c(sc3ccccc32)c1C,88*,4,·,-37,71*,0
CC(=O)Nc1sc(C)c(C)c1C(=O)OCC(=O)N(CC(C)C)c1c(N)n(Cc2ccccc2)c(=O)[nH]c1=O,·,·,77*,·,·,·
O=C(Nc1nc(-c2ccccc2)cs1)Nc1ccc(F)cc1F,-1,-11,-63,-33,4,-1
COC(=O)C1=C(C)NC(C)=C(C(=O)OCC(C)C)C1c1ccccc1[N+](=O)[O-] (stereo unspecified),·,·,71*,·,·,·
CC(C)(C)C(=O)Nc1ccnc(-c2cccnc2)n1,4,-14,·,18,4,-1
CC(=O)N1CCc2c(sc(NC(=O)c3ccc4c(c3)OCCO4)c2C#N)C1,-2,59*,-56,-21,6,2
COc1ccccc1CC(=O)Nc1cccc(S(=O)(=O)N2CCOCC2)c1,·,·,-1,-26,·,-1
O=C(O)c1cccc(N/N=C/c2cccs2)c1,-1,9,96*,-73,3,4
Nc1nc(Nc2ccccc2)nc(NCc2ccccc2)c1[N+](=O)[O-],-2,·,84*,9,-1,9
C[n+]1ccccc1/C=C1\Sc2ccccc2N1CCO,·,·,5,-31,·,1
Cc1ccc(CNC(=O)CSCc2ccc(F)cc2)cc1,-1,-5,18,-18,4,9
SMILES,Ba/F3 V617F tox,APP transl inh,aSyn UTR inh,KLF5 inhibitor,BaF3 tox,IEC-6 tox
Cc1cccc(C(=O)CC(=O)c2cc(Cl)ccc2O)c1,-4,-16,64*,-50,2,0
CN1/C(=C\C(=O)COC(=O)CNC(=O)c2ccc3ccccc3c2)C(C)(C)c2ccccc21,22,-18,21,-3,34*,-1
Cc1ccc(NC(=O)CS(=O)CC(=O)N(CC(=O)NC(C)(C)C)c2cccc(C)c2C)cc1 (stereo unspecified),·,·,20,-6,·,-6
COC(C(=O)Nc1ccccc1C(=O)N1CCOCC1)c1ccccc1 (stereo unspecified),·,·,11,-17,·,-5
CSc1ccccc1C(=O)OCC(=O)NC1CCS(=O)(=O)C1 (stereo unspecified),4,4,-8,-29,10,0
N#CCc1ccc(NC(=O)/C=C/c2ccc([N+](=O)[O-])o2)cc1,94*,56*,-38,-16,83*,6
CCOc1ccc(-n2c(-c3ccccc3)c[n+]3c2CCCCC3)cc1,89*,-12,-10,-7,70*,22
NC(N)=Nc1nc(-c2ccccc2)c2ccccc2n1,3,-19,13,3,2,6

# Bioassay records from PubChem BioAssay.
